# Data as given in PMC8384837, “Expanding the binding specificity for RNA recognition by a PUF domain”.
# Changes are numbered by the printed parent chain.
# Experiments:
# Experiment in all cases: yeast three-hybrid, YBZ-1, SC-Leu-His + 0.5 mM 3-AT, 4 days
# Conditions in all cases: tags: N-Gal4 AD-HA kept; label: inside an RPR1-promoter hybrid RNA with tandem MS2 sites; ssRNA
# PUM1 PUF domain R7-LSS = PUM1 PUF domain R7-LSS (Homo sapiens, UniProt Q14671 828-1176, S1079L;N1080S;E1083S)
# Summary of the method: (§1)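 Sequencing with Illumina followed PCR amplification of the repeat regions from transformants grown four days on SC-Leu (input) or SC-Leu-His + 0.5 mM 3-AT (selection). The transformants were strain YBZ-1 with a LexA–MS2 coat fusion and a HIS3 reporter, carrying Pumilio-1 PUF domain libraries and matching RNA elements. The interaction score is the log change in variant frequency from input to selection, computed in log2 with a pseudocount of 1 for absent variants.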
# PUM1 PUF domain R7-RCG = PUM1 PUF domain R7-RCG (Homo sapiens, UniProt Q14671 828-1176, S1079R;N1080C;E1083G)
# Summary of the method: as §1
# PUM1 PUF domain R8-SWS = PUM1 PUF domain R8-SWS (Homo sapiens, UniProt Q14671 828-1176, N1122S;Y1123W;Q1126S)
# Summary of the method: as §1
# PUM1 PUF domain R3-IRT = PUM1 PUF domain R3-IRT (Homo sapiens, UniProt Q14671 828-1176, C935I;Q939T)
# Summary of the method: as §1
# PUM1 PUF domain R6-IYL = target: T1, PUM1 PUF domain R6-IYL (Homo sapiens, UniProt Q14671 828-1176, N1043I;Q1047L)
# T1 sequence: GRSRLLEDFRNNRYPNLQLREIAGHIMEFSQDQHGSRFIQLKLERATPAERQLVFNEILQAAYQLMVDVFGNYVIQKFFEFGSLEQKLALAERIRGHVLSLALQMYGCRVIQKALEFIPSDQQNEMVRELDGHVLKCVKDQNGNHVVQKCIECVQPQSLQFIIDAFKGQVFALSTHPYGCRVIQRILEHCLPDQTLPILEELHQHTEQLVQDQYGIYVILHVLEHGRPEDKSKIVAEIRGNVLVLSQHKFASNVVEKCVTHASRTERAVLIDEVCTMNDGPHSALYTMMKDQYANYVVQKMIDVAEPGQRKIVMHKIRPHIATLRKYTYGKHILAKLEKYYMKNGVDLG
# Summary of the method: as §1
# PUM1 PUF domain R3-GRT = PUM1 PUF domain R3-GRT (Homo sapiens, UniProt Q14671 828-1176, C935G;Q939T)
# Summary of the method: as §1
# PUM1 PUF domain R6-SYA = target: T2, PUM1 PUF domain R6-SYA (Homo sapiens, UniProt Q14671 828-1176, N1043S;Q1047A)
# T2 sequence: T1 sequence with I216S, L220A
# Summary of the method: as §1
# PUM1 PUF domain R5-GRG = PUM1 PUF domain R5-GRG (Homo sapiens, UniProt Q14671 828-1176, C1007G;Q1011G)
# Summary of the method: as §1
# PUM1 PUF domain R3-VRT = PUM1 PUF domain R3-VRT (Homo sapiens, UniProt Q14671 828-1176, C935V;Q939T)
# Summary of the method: as §1
# PUM1 PUF domain R3-YWG = PUM1 PUF domain R3-YWG (Homo sapiens, UniProt Q14671 828-1176, C935Y;R936W;Q939G)
# Summary of the method: as §1
# PUM1 PUF domain R4-DWR = PUM1 PUF domain R4-DWR (Homo sapiens, UniProt Q14671 828-1176, N971D;H972W;Q975R)
# Summary of the method: as §1
# PUM1 PUF domain R1-KGM = PUM1 PUF domain R1-KGM (Homo sapiens, UniProt Q14671 828-1176, S863K;R864G;Q867M)
# Summary of the method: as §1
# PUM1 PUF domain R1-YPR = PUM1 PUF domain R1-YPR (Homo sapiens, UniProt Q14671 828-1176, S863Y;R864P;Q867R)
# Summary of the method: as §1
# PUM1 PUF domain R7-KYN = PUM1 PUF domain R7-KYN (Homo sapiens, UniProt Q14671 828-1176, S1079K;N1080Y;E1083N)
# Summary of the method: as §1
# PUM1 PUF domain R2-KRG = PUM1 PUF domain R2-KRG (Homo sapiens, UniProt Q14671 828-1176, N899K;Y900R;Q903G)
# Summary of the method: as §1
# PUM1 PUF domain R5-LHP = PUM1 PUF domain R5-LHP (Homo sapiens, UniProt Q14671 828-1176, C1007L;R1008H;Q1011P)
# Summary of the method: as §1
# PUM1 PUF domain R5-DGA = PUM1 PUF domain R5-DGA (Homo sapiens, UniProt Q14671 828-1176, C1007D;R1008G;Q1011A)
# Summary of the method: as §1
# PUM1 PUF domain R3-WWV = PUM1 PUF domain R3-WWV (Homo sapiens, UniProt Q14671 828-1176, C935W;R936W;Q939V)
# Summary of the method: as §1
# PUM1 PUF domain R3-FCE = PUM1 PUF domain R3-FCE (Homo sapiens, UniProt Q14671 828-1176, C935F;R936C;Q939E)
# Summary of the method: as §1
# PUM1 PUF domain R3-LFM = PUM1 PUF domain R3-LFM (Homo sapiens, UniProt Q14671 828-1176, C935L;R936F;Q939M)
# Summary of the method: as §1
sequence,measurement,setting,value
GGCUAGAACUAGUGGAUCCCCCGGCGCCCGGCGGCUCGAGCCCGGGUAAGUUUAAAUAGUCUGCAUGCCGCCGGGCGCCAUGCCUGCAGGUCGACUCUAGAAAACAUG,binding signal,PUM1 PUF domain R7-LSS,2.47 log2 enrichment (interaction score)
same,binding signal,PUM1 PUF domain R7-RCG,2.43 log2 enrichment (interaction score)
GGCUAGAACUAGUGGAUCCCCCGGCGCCCGGCGGCUCGAGCCCGGGUAAGCGUAAAUAGUCUGCAUGCCGCCGGGCGCCAUGCCUGCAGGUCGACUCUAGAAAACAUG,binding signal,PUM1 PUF domain R8-SWS,2.67 log2 enrichment (interaction score)
GGCUAGAACUAGUGGAUCCCCCGGCGCCCGGCGGCUCGAGCCCGGGUAAGUGUAAAUAGUCUGCAUGCCGCCGGGCGCCAUGCCUGCAGGUCGACUCUAGAAAACAUG,binding signal,PUM1 PUF domain R3-IRT,4.08 log2 enrichment (interaction score)
same,binding signal,PUM1 PUF domain R6-IYL,4.93 log2 enrichment (interaction score)
same,binding signal,PUM1 PUF domain R3-GRT,2.82 log2 enrichment (interaction score)
same,binding signal,PUM1 PUF domain R6-SYA,2.48 log2 enrichment (interaction score)
same,binding signal,PUM1 PUF domain R8-SWS,2.46 log2 enrichment (interaction score)
same,binding signal,PUM1 PUF domain R5-GRG,3.08 log2 enrichment (interaction score)
same,binding signal,PUM1 PUF domain R3-VRT,3.97 log2 enrichment (interaction score)
same,binding signal,PUM1 PUF domain R3-YWG,4.94 log2 enrichment (interaction score)
GGCUAGAACUAGUGGAUCCCCCGGCGCCCGGCGGCUCGAGCCCGGGUAAGUGUACAUAGUCUGCAUGCCGCCGGGCGCCAUGCCUGCAGGUCGACUCUAGAAAACAUG,binding signal,PUM1 PUF domain R4-DWR,6.69 log2 enrichment (interaction score)
GGCUAGAACUAGUGGAUCCCCCGGCGCCCGGCGGCUCGAGCCCGGGUAAGUGUAAAUUGUCUGCAUGCCGCCGGGCGCCAUGCCUGCAGGUCGACUCUAGAAAACAUG,binding signal,PUM1 PUF domain R1-KGM,0.32 log2 enrichment (interaction score)
same,binding signal,PUM1 PUF domain R1-YPR,5.44 log2 enrichment (interaction score)
GGCUAGAACUAGUGGAUCCCCCGGCGCCCGGCGGCUCGAGCCCGGGUAAGUGUAAAUCGUCUGCAUGCCGCCGGGCGCCAUGCCUGCAGGUCGACUCUAGAAAACAUG,binding signal,PUM1 PUF domain R1-KGM,2.83 log2 enrichment (interaction score)
same,binding signal,PUM1 PUF domain R1-YPR,3.29 log2 enrichment (interaction score)
GGCUAGAACUAGUGGAUCCCCCGGCGCCCGGCGGCUCGAGCCCGGGUAAGUGUGAAUAGUCUGCAUGCCGCCGGGCGCCAUGCCUGCAGGUCGACUCUAGAAAACAUG,binding signal,PUM1 PUF domain R5-GRG,3.07 log2 enrichment (interaction score)
GGCUAGAACUAGUGGAUCCCCCGGCGCCCGGCGGCUCGAGCCCGGGUAAGUCUAAAUAGUCUGCAUGCCGCCGGGCGCCAUGCCUGCAGGUCGACUCUAGAAAACAUG,binding signal,PUM1 PUF domain R7-KYN,3.09 log2 enrichment (interaction score)
GGCUAGAACUAGUGGAUCCCCCGGCGCCCGGCGGCUCGAGCCCGGGUAAGUGUAAAGAGUCUGCAUGCCGCCGGGCGCCAUGCCUGCAGGUCGACUCUAGAAAACAUG,binding signal,PUM1 PUF domain R2-KRG,4.1 log2 enrichment (interaction score)
GGCUAGAACUAGUGGAUCCCCCGGCGCCCGGCGGCUCGAGCCCGGGUAAGUGUUAAUAGUCUGCAUGCCGCCGGGCGCCAUGCCUGCAGGUCGACUCUAGAAAACAUG,binding signal,PUM1 PUF domain R5-LHP,3.09 log2 enrichment (interaction score)
same,binding signal,PUM1 PUF domain R5-DGA,2.6 log2 enrichment (interaction score)
same,binding signal,PUM1 PUF domain R5-GRG,3.72 log2 enrichment (interaction score)
GGCUAGAACUAGUGGAUCCCCCGGCGCCCGGCGGCUCGAGCCCGGGUAAGUGUAAUUAGUCUGCAUGCCGCCGGGCGCCAUGCCUGCAGGUCGACUCUAGAAAACAUG,binding signal,PUM1 PUF domain R3-GRT,1.63 log2 enrichment (interaction score)
same,binding signal,PUM1 PUF domain R3-WWV,2.73 log2 enrichment (interaction score)
same,binding signal,PUM1 PUF domain R3-YWG,4.54 log2 enrichment (interaction score)
GGCUAGAACUAGUGGAUCCCCCGGCGCCCGGCGGCUCGAGCCCGGGUAAGUGUCAAUAGUCUGCAUGCCGCCGGGCGCCAUGCCUGCAGGUCGACUCUAGAAAACAUG,binding signal,PUM1 PUF domain R5-GRG,0.84 log2 enrichment (interaction score)
GGCUAGAACUAGUGGAUCCCCCGGCGCCCGGCGGCUCGAGCCCGGGUAAGUGUAUAUAGUCUGCAUGCCGCCGGGCGCCAUGCCUGCAGGUCGACUCUAGAAAACAUG,binding signal,PUM1 PUF domain R4-DWR,5.3 log2 enrichment (interaction score)
GGCUAGAACUAGUGGAUCCCCCGGCGCCCGGCGGCUCGAGCCCGGGUAAGUGUAAGUAGUCUGCAUGCCGCCGGGCGCCAUGCCUGCAGGUCGACUCUAGAAAACAUG,binding signal,PUM1 PUF domain R3-FCE,3.54 log2 enrichment (interaction score)
same,binding signal,PUM1 PUF domain R3-GRT,1.58 log2 enrichment (interaction score)
same,binding signal,PUM1 PUF domain R3-WWV,4.18 log2 enrichment (interaction score)
same,binding signal,PUM1 PUF domain R3-YWG,6.77 log2 enrichment (interaction score)
same,binding signal,PUM1 PUF domain R3-LFM,5.47 log2 enrichment (interaction score)
